# Reference: PMC7862700, “An all-to-all approach to the identification of sequence-specific readers for epigenetic DNA modifications on cytosine”
# Legend:
# Test in all cases: DAPPL (digital affinity profiling via proximity ligation, sequencing); 10 mM Tris-HCl pH 7.5, 50 mM NaCl, 1 mM DTT, 4% glycerol, room temperature, 30 min; GST-TFs on glutathione beads, 16-mer random dsDNA library, 0.1% formaldehyde crosslink after washing; high values mean tight binding
# FLI1 = target: T1, FLI1 (Homo sapiens, UniProt Q01543 1-452); conditions: protein: recombinant; tags: N-terminal GST; dsDNA, one strand shown
# T1 sequence: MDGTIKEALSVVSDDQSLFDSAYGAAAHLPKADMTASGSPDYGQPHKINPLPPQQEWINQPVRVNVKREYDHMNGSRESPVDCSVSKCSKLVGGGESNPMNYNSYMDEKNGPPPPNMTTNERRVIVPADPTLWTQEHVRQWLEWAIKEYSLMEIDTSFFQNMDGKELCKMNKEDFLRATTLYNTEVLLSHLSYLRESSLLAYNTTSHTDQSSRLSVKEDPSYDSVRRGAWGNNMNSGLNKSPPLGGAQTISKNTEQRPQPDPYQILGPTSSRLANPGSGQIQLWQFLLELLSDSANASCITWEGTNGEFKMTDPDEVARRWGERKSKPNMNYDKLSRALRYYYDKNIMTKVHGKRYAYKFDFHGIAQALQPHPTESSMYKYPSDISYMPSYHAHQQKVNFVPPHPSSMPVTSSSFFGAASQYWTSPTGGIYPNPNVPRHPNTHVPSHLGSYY
# Summary of the method: (§1)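 Human transcription factors carrying a GST fusion were produced in yeast, bound to glutathione beads, tagged with DNA barcodes and pooled together with a tag-only sample. Each pool was held with 200 nmole of a random double-stranded 16-mer DNA library in Tris/NaCl/DTT/glycerol buffer for 30 min at room temperature, then washed, crosslinked in 0.1% formaldehyde, proximity-ligated with BsaI/T4 ligase (1 h, 37 °C), PCR-amplified and sequenced on an Illumina NextSeq500. Binding signal is the read frequency of each hexamer for a given factor divided by its frequency in the tag-only sample.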
# ELK1 = target: T2, ELK1 (Homo sapiens, UniProt P19419 1-428); conditions: protein: recombinant; tags: N-terminal GST; dsDNA, one strand shown
# T2 sequence: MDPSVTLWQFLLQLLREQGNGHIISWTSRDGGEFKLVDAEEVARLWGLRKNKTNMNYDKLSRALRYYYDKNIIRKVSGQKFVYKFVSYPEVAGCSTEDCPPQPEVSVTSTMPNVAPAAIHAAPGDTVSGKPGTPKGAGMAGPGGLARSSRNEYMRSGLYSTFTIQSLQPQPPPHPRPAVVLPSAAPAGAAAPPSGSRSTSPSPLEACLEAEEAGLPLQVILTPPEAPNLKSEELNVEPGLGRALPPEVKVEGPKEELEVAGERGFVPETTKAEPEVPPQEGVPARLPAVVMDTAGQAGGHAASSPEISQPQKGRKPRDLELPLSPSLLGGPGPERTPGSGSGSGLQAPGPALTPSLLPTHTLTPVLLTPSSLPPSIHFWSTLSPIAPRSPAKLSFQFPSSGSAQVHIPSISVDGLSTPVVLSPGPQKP
# Summary of the method: as §1
# GABPA = target: T3, GABPA (Homo sapiens, UniProt Q06546 1-454); conditions: protein: recombinant; tags: N-terminal GST; dsDNA, one strand shown
# T3 sequence: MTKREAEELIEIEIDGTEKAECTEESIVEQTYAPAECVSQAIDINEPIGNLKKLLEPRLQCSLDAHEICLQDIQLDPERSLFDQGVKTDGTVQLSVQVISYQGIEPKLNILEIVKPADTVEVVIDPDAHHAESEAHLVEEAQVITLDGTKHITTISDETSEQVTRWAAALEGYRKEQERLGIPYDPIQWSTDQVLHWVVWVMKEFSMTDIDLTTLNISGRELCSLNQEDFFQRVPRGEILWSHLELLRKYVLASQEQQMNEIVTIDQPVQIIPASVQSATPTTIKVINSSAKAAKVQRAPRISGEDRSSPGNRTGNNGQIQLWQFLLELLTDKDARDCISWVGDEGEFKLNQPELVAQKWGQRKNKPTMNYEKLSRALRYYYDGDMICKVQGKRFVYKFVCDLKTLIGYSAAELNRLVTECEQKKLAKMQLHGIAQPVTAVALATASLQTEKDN
# Summary of the method: as §1
# ERG = target: T4, ERG (Homo sapiens, UniProt P11308 1-479); conditions: protein: recombinant; tags: N-terminal GST; dsDNA, one strand shown
# T4 sequence: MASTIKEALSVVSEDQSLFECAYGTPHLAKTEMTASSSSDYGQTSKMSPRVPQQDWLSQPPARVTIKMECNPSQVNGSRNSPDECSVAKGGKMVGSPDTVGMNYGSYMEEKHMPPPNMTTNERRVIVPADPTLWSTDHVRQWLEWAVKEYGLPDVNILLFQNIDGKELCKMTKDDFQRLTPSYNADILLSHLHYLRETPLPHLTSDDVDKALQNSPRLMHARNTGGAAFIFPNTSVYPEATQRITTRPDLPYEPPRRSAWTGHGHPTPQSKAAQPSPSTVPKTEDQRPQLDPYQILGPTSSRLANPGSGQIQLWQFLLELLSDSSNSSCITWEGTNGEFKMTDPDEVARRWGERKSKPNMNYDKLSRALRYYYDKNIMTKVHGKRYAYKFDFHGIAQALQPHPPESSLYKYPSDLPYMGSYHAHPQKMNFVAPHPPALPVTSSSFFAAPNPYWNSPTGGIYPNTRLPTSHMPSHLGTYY
# Summary of the method: as §1
# ELF1 = ELF1 (Homo sapiens, UniProt P32519 1-619); conditions: protein: recombinant; tags: N-terminal GST; dsDNA, one strand shown
# Summary of the method: as §1
# EHF = target: T5, EHF (Homo sapiens, UniProt Q9NZC4 1-300); conditions: protein: recombinant; tags: N-terminal GST; dsDNA, one strand shown
# T5 sequence: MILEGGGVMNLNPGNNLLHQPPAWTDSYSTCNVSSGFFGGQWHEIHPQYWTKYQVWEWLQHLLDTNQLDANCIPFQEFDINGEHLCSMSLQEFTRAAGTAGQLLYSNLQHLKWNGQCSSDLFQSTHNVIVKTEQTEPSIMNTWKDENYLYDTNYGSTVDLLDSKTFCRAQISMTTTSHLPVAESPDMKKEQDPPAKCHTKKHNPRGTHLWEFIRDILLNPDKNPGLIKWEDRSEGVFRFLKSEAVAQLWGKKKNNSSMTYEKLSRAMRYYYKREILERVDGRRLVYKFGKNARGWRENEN
# Summary of the method: as §1
# SPI1 = SPI1 (Homo sapiens, UniProt P17947 1-270); conditions: protein: recombinant; tags: N-terminal GST; dsDNA, one strand shown
# Summary of the method: as §1
# SPIB = SPIB (Homo sapiens, UniProt Q01892 1-262); conditions: protein: recombinant; tags: N-terminal GST; dsDNA, one strand shown
# Summary of the method: as §1
# ELK3 = target: T6, ELK3 (Homo sapiens, UniProt P41970 1-407); conditions: protein: recombinant; tags: N-terminal GST; dsDNA, one strand shown
# T6 sequence: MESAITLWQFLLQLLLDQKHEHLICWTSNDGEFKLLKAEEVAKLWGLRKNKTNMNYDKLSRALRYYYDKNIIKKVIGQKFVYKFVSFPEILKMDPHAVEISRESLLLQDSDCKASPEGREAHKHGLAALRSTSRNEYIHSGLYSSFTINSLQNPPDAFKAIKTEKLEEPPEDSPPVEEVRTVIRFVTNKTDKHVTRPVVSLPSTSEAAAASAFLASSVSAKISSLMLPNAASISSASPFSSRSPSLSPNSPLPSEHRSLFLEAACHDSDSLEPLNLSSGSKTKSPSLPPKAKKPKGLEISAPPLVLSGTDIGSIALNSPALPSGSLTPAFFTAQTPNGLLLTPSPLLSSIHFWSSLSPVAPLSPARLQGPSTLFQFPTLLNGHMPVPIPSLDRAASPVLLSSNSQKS
# Summary of the method: as §1
# FEV = target: T7, FEV (Homo sapiens, UniProt Q99581 1-238); conditions: protein: recombinant; tags: N-terminal GST; dsDNA, one strand shown
# T7 sequence: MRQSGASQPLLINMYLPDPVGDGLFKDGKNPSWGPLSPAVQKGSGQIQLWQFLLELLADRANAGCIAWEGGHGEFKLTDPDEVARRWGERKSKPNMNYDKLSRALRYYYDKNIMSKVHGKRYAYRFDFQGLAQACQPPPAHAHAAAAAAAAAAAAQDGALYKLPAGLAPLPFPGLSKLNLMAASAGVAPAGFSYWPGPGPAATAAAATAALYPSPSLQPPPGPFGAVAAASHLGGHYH
# Summary of the method: as §1
# ETV5 = ETV5 (Homo sapiens, UniProt P41161 1-510); conditions: protein: recombinant; tags: N-terminal GST; dsDNA, one strand shown
# Summary of the method: as §1
# HSF1 = HSF1 (Homo sapiens, UniProt Q00613 1-529); conditions: protein: recombinant; tags: N-terminal GST; chain copies: 3; dsDNA, one strand shown
# Summary of the method: as §1
# SPIC = target: T8, SPIC (Homo sapiens, UniProt Q8N5J4 1-248); conditions: protein: recombinant; tags: N-terminal GST; dsDNA, one strand shown
# T8 sequence: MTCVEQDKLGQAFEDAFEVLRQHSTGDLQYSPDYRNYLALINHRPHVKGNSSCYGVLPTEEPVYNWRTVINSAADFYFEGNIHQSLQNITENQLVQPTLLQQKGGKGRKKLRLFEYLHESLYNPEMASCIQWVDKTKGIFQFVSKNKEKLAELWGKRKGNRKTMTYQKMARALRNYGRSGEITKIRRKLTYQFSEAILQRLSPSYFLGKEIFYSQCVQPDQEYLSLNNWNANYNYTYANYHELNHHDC
# Summary of the method: as §1
# ELF4 = ELF4 (Homo sapiens, UniProt Q99607 1-663); conditions: protein: recombinant; tags: N-terminal GST; dsDNA, one strand shown
# Summary of the method: as §1
# ELK4 = target: T9, ELK4 (Homo sapiens, UniProt P28324-2 1-405); conditions: protein: recombinant; tags: N-terminal GST; dsDNA, one strand shown
# T9 sequence: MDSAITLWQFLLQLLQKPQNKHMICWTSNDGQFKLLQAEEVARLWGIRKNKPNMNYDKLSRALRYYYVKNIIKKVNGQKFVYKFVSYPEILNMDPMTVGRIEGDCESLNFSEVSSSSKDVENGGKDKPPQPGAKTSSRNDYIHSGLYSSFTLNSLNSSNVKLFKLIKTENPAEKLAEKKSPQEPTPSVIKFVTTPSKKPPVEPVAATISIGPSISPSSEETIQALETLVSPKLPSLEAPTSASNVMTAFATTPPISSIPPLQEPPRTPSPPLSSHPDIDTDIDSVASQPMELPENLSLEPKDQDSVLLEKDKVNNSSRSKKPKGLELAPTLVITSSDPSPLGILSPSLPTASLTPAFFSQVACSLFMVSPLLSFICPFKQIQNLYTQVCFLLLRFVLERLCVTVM
# Summary of the method: as §1
# ETV2 = target: T10, ETV2 (Homo sapiens, UniProt O00321 1-342); conditions: protein: recombinant; tags: N-terminal GST; dsDNA, one strand shown
# T10 sequence: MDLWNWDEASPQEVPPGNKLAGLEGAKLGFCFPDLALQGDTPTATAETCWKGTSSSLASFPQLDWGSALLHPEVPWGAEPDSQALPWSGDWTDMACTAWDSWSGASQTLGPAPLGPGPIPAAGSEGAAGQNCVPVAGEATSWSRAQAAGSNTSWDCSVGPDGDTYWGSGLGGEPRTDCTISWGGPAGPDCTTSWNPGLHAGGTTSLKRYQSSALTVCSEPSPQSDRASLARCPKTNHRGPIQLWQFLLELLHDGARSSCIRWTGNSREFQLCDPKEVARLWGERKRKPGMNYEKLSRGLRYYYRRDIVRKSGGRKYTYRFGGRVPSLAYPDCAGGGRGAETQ
# Summary of the method: as §1
# ELF3 = target: T11, ELF3 (Homo sapiens, UniProt P78545 1-371); conditions: protein: recombinant; tags: N-terminal GST; dsDNA, one strand shown
# T11 sequence: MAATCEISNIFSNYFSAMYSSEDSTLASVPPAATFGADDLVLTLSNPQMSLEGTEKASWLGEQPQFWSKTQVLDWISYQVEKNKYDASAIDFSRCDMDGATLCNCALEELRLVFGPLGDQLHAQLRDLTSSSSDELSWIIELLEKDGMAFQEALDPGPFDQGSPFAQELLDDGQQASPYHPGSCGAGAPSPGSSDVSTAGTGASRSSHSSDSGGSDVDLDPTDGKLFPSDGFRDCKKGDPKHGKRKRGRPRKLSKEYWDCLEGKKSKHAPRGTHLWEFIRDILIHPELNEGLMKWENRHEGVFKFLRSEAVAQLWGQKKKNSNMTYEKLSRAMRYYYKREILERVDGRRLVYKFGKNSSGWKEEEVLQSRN
# Summary of the method: as §1
# CRX = CRX (Homo sapiens, UniProt O43186 1-299); conditions: protein: recombinant; tags: N-terminal GST; dsDNA, one strand shown
# Summary of the method: as §1
# ETV1 = ETV1 (Homo sapiens, UniProt P50549 1-477); conditions: protein: recombinant; tags: N-terminal GST; dsDNA, one strand shown
# Summary of the method: as §1
# Chain of ELF1 (P32519 whole entry): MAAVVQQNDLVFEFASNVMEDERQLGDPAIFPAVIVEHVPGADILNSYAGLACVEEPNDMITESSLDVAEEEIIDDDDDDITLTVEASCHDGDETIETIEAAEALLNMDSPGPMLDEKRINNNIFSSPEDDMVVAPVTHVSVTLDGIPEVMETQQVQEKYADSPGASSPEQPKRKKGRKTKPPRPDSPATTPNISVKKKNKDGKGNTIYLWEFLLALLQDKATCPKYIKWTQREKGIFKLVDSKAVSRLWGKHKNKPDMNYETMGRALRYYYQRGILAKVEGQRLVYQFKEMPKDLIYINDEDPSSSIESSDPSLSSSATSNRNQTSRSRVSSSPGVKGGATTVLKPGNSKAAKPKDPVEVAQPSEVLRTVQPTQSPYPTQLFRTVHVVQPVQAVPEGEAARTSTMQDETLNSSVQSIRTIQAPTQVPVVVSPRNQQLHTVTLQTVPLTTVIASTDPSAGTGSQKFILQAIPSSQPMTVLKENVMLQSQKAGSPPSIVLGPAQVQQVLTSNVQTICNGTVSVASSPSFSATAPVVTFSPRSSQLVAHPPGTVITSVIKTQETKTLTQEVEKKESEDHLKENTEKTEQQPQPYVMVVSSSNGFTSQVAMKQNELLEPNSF
# Chain of ETV1 (P50549 whole entry): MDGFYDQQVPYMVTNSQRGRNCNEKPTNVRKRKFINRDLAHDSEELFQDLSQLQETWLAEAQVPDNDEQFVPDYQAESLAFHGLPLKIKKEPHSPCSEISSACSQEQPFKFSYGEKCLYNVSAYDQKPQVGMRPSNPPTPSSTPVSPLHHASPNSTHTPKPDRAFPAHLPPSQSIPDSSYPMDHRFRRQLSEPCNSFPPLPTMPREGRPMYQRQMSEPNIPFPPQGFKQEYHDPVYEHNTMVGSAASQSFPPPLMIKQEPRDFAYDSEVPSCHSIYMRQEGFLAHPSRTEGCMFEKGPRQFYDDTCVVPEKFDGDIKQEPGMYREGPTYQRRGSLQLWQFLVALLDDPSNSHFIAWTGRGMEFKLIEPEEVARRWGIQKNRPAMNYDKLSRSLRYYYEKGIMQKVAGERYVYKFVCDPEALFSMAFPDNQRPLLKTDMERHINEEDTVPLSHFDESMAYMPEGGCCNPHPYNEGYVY
# Chain of ELF4 (Q99607 whole entry): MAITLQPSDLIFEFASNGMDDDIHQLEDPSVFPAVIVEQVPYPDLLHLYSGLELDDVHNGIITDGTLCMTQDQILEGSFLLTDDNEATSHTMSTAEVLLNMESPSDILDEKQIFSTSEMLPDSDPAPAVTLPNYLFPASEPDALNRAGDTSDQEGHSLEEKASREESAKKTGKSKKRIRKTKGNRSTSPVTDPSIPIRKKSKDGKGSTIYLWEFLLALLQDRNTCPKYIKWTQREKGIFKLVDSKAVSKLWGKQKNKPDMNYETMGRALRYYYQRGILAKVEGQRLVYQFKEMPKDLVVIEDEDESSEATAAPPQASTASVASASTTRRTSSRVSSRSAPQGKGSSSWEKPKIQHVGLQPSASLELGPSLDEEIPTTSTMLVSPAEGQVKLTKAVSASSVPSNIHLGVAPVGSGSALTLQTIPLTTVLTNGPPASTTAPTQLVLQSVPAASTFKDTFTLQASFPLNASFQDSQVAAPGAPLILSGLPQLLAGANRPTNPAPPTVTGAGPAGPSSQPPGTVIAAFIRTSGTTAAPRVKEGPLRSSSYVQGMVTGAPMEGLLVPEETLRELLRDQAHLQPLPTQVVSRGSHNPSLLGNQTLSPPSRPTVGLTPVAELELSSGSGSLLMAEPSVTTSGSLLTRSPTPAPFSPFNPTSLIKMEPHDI
# Chain of ETV5 (P41161 whole entry): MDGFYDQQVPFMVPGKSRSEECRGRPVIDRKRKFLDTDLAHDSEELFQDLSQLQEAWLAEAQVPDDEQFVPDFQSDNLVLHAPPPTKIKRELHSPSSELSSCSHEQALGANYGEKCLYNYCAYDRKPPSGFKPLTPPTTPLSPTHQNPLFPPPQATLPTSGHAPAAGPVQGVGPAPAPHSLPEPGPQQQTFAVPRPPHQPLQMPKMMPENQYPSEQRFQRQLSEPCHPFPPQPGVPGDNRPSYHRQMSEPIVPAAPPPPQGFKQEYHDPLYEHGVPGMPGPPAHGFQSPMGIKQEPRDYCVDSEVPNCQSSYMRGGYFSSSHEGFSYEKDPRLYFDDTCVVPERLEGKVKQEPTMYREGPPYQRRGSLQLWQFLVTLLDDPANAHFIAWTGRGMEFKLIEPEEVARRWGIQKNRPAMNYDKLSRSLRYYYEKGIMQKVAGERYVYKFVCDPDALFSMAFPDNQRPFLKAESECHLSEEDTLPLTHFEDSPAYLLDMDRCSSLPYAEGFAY
# Chain of HSF1 (Q00613 whole entry): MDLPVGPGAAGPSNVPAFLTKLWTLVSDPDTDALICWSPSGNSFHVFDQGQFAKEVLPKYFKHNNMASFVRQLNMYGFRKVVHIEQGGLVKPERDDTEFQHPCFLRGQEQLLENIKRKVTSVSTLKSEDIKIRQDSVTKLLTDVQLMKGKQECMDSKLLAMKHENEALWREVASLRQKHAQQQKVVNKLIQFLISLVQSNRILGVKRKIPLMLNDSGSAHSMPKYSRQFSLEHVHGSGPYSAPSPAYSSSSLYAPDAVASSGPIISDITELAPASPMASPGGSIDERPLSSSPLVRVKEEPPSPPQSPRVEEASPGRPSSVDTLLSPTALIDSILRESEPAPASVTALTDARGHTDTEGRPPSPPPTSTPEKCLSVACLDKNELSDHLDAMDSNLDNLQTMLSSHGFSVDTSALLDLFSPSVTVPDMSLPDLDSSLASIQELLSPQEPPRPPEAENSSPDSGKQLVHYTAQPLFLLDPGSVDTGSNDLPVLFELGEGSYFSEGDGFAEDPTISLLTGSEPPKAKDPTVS
# Chain of CRX (O43186 whole entry): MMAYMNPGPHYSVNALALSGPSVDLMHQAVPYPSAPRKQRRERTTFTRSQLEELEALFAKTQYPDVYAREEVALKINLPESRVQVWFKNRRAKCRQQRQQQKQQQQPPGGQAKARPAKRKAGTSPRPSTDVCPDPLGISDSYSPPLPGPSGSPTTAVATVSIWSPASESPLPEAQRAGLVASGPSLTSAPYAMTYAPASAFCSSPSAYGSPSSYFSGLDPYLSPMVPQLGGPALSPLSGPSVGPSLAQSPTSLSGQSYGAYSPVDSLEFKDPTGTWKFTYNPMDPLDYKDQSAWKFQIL
# Chain of SPIB (Q01892 whole entry): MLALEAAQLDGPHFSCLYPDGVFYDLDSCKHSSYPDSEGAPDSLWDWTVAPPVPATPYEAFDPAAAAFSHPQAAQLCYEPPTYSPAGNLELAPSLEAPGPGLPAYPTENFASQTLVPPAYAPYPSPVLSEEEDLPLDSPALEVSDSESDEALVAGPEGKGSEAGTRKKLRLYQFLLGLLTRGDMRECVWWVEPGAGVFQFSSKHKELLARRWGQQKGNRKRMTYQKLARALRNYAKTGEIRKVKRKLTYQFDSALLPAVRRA
sequence,measurement,setting,value
CATCTA,binding signal,FLI1,"1.22 fold enrichment (6-mer frequency, TF over GST control)"
same,binding signal,ELK1,"1.3 fold enrichment (6-mer frequency, TF over GST control)"
same,binding signal,GABPA,"1.25 fold enrichment (6-mer frequency, TF over GST control)"
same,binding signal,ERG,"1.11 fold enrichment (6-mer frequency, TF over GST control)"
same,binding signal,ELF1,"1.25 fold enrichment (6-mer frequency, TF over GST control)"
same,binding signal,EHF,"1.18 fold enrichment (6-mer frequency, TF over GST control)"
same,binding signal,SPI1,"1.16 fold enrichment (6-mer frequency, TF over GST control)"
same,binding signal,SPIB,"1.17 fold enrichment (6-mer frequency, TF over GST control)"
same,binding signal,ELK3,"1.13 fold enrichment (6-mer frequency, TF over GST control)"
same,binding signal,FEV,"1.14 fold enrichment (6-mer frequency, TF over GST control)"
same,binding signal,ETV5,"1.15 fold enrichment (6-mer frequency, TF over GST control)"
same,binding signal,HSF1,"1.47 fold enrichment (6-mer frequency, TF over GST control)"
same,binding signal,SPIC,"1.34 fold enrichment (6-mer frequency, TF over GST control)"
same,binding signal,ELF4,"1.17 fold enrichment (6-mer frequency, TF over GST control)"
same,binding signal,ELK4,"1.33 fold enrichment (6-mer frequency, TF over GST control)"
same,binding signal,ETV2,"1.1 fold enrichment (6-mer frequency, TF over GST control)"
same,binding signal,ELF3,"1.33 fold enrichment (6-mer frequency, TF over GST control)"
same,binding signal,CRX,"1.29 fold enrichment (6-mer frequency, TF over GST control)"
same,binding signal,ETV1,"1.16 fold enrichment (6-mer frequency, TF over GST control)"
